# Legend:
# Experiment in all cases: PBM binding z-score (relative to random genomic background probes); higher = stronger binding; sequences stand for … in GC…GCGATTGACAGCGTAGAATGAAGG
# [1] = system: PPARg:RXRa DBDmut IVT, anti-RXR (DBD mutation: RXRa K156A/R161A, NR concentration 270 nM, RXRa partner concentration 90 nM)
# Method in brief: (§1)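 Binding z-scores were set against random background probes. The data came from custom Agilent 4×180K protein-binding microarrays carrying double-stranded probes with 34-nt variable regions, incubated 1 h with ligand-free nuclear receptor dimers. Partner-specific antibodies detected binding, and scanned fluorescence was regression-normalized.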
# [2] = system: PPARg:RXRa IVT, anti-PPARg (NR concentration 270 nM, RXRa partner concentration 90 nM)
# Method in brief: as §1
# [3] = system: PPARg DBDmut:RXRa IVT, anti-PPARg (DBD mutation: PPARg1 K132A/R137A, NR concentration 270 nM, RXRa partner concentration 90 nM)
# Method in brief: as §1
# [4] = system: PPARg DBDmut IVT, anti-PPARg (DBD mutation: PPARg1 K132A/R137A, NR concentration 270 nM)
# Method in brief: as §1
# [5] = system: PPARg homodimer (NR concentration 180 nM)
# Method in brief: as §1
# [6] = system: PXR:RXRa (NR concentration 270 nM, RXRa partner concentration 90 nM)
# Method in brief: as §1
# [7] = system: PXR homodimer (NR concentration 270 nM)
# Method in brief: as §1
# [8] = system: RARa:RXR (NR concentration 270 nM, RXRa partner concentration 90 nM)
# Method in brief: as §1
# [9] = system: RARa homodimer (NR concentration 270 nM)
# Method in brief: as §1
# [10] = system: RARb:RXRa (NR concentration 270 nM, RXRa partner concentration 90 nM)
# Method in brief: as §1
Sequence,PBM binding z-score [1],PBM binding z-score [2],PBM binding z-score [3],PBM binding z-score [4],PBM binding z-score [5],PBM binding z-score [6],PBM binding z-score [7],PBM binding z-score [8],PBM binding z-score [9],PBM binding z-score [10]
CGAACTAGGCCAGAACAGGACAGTGAAGGATGAT,3.99,3.44,0.251,0.0234,0.0323,-0.123,-0.145,0.379,0.0972,0.171
TCTATTAGTAGAAGGGCAACCGACGAGTCCGTTT,1.9,0.562,0.63,-0.0614,0.492,0.479,0.325,0.693,0.276,1.36
GATACAGGGTCTGCTAGAGGCCAGAGTATGGAAA,-0.826,-0.333,-1.05,-1.35,-0.406,-0.54,-0.558,-0.523,-0.148,0.305
CCGACTGGGGCAAAGGTAACCATACTCAGTACGA,4.95,5.05,-0.085,-0.917,0.706,0.067,-0.401,1.14,-0.0329,0.906
CGTCCAAGGTCATAGGAGGTCAGTGACGACAGAT,3.6,4.57,0.237,0.133,5.09,6.69,4.69,6.08,2.29,5.44
TGAATGAGGTTAAAGATCAGGGGACGTGGCGTCG,2.48,3.35,1.21,0.582,1.75,1.7,-0.086,3.31,0.0279,2.11
TAACCTAGGTCATTGGGCCAGTATAGTACGCATC,4.7,5.03,1.2,0.368,1.68,2.09,0.379,2.92,0.714,3.88
TCATATAGGTAAGCAGGTGAAAGTCCGTAAGTTA,4.03,3.94,0.357,0.715,0.516,0.257,0.129,0.662,0.214,0.318
CCTACTGGGCCATCATGTCATTGATATCAACGTT,4.06,4.28,0.246,0.754,0.785,-0.129,0.119,0.097,-0.0554,0.332
TCTGCTAGGTCAGTTGGTGAGCTAACGAGCTGCC,2.62,2.7,0.403,1.14,-0.166,-0.0879,-1.19,0.102,-1.25,3.16
TCGCGTAGGTTAGTCGGGGCATTCAGCCAACATA,0.798,0.382,-0.631,-0.248,-0.58,0.226,-0.158,0.335,-0.333,0.559
GCTGCTAGGTCAGGTTGGTCAGCTATCGGGTACG,2.93,2.58,-0.776,-0.675,1.22,0.328,-0.458,0.73,-0.348,3.46
CCTACTGGGCGATCAGGTCATTGATATCAACGTT,1.18,1.66,-0.36,-0.403,0.86,1.29,0.227,1.47,0.157,1.6
CCTGCTAGGTCAATGGTCAACTAAAGCAGCTCGC,3.98,4.58,0.116,-1.17,1.41,1.22,-0.291,2.27,-0.296,3.79
CAGACTGGGGCAGAAAGGTTACCATACCATCCGG,2.77,3.01,-0.514,-0.142,2.11,1.39,-0.052,2.24,0.536,2.04
CCTTACGGGTCACTGACAGGTTATCGCATTTGGA,3.47,3.69,0.381,0.623,2.57,3.78,-0.364,4.93,0.262,4.06
TCATATAGGTAAGGGTGAAAGTCGAACGATATGA,2.65,2.84,1.53,1.28,1.03,0.664,0.181,1.14,0.462,1.13
GCTCGGAGCACAAGGTCAGAGCTTTGTCCGTAGA,0.516,0.181,-1.55,-1.25,0.0109,1.7,-0.525,1.75,-1.06,2.63
TAGCCTAGGTGATGGGCCAGTATACCACGCGAAC,-0.692,0.25,-0.775,-0.847,-0.49,-0.714,-0.807,-0.895,-1.38,-0.281
ATCTCTAGGTAACCAAGTTCATTGAATGCCGAAC,3.59,3.08,1.78,1.57,1.37,3.97,7.05,1.72,1.19,1.75
GATACAGGGTCAAGGCCAGAGGACGCGTATTGAT,2.29,3.97,0.837,0.968,2.75,3.68,0.296,4.56,1.16,4.44
GTACCAAGGTGAATAGGTCGTTGAAGAGTAGGCG,1.8,2.92,0.0444,-0.34,1.08,1.12,0.219,1.79,0.784,1.94
CCTAGTTGGTGAAGGTCACACACGCTATAGGTAC,1.01,2.4,1.24,0.782,2.47,3.34,1.34,3.61,1.61,3.74
CAAACTAGGTCACCGGAAGGTCAAAATCCGCATG,8.74,9.07,7.15,5.58,9.41,5.86,1.73,7.2,3.23,5.11

Sequence,PBM binding z-score [1],PBM binding z-score [2],PBM binding z-score [3],PBM binding z-score [4],PBM binding z-score [5],PBM binding z-score [6],PBM binding z-score [7],PBM binding z-score [8],PBM binding z-score [9],PBM binding z-score [10]
AACACAGGGTCACTAGGCCAGAGTAGGTACGAAT,3.35,5.16,3.43,0.694,5.13,3.16,0.347,4.14,0.685,4.19
CAAACTAGGTCAAAGGTCAAAGTGGAGCCAACCA,8.72,9.15,3.29,1.05,7.6,7.01,2.04,8.86,5.25,5.8
CCTAGTTGGTCAGGAGGTCAAACACCGGATATGA,1.54,3.02,0.223,0.259,3.46,4.59,2.21,5.06,2.09,3.76
TAGCCTAGGTCATTGGGCCAGTACAGTACGCATC,2.86,3.89,-0.0279,0.0815,1.12,1.71,-0.112,2.12,-0.528,3.67
AGAATGAGGTTACCAAAGATCAGGGACACGCTTG,4.01,3.4,0.894,0.0801,0.873,1.29,0.182,2.1,0.459,2.14
TCTAGTTGGTCACGGAGGTCAAACACGACGGGTA,2.37,3.95,0.658,0.77,3.43,5.11,2.87,5.16,1.13,3.9
GCAGACAGGTGAAACGCGGGTAACTCAGGGTGGC,1.2,0.724,-0.459,-1.01,-0.647,-0.0302,-0.747,0.318,-0.909,0.691
CCTACTGGGCCACGAAAGGTCATTGAATCAGTGA,5.88,5.52,0.0728,-0.421,2.53,5.09,1.26,5.07,0.674,4.03
CCTAGCAGGCGAATCTGGGTCACTCAAGGCTTGA,4.47,5.39,-1.46,-1.28,0.225,0.221,-0.605,1.13,-0.282,0.812
TAGACTAGGTCAGATCGGGCCAGTATACGCTATA,4.39,5.26,1.46,0.155,0.192,0.932,-0.501,1.18,-0.174,2.99
AATACTGGGTCACTAGGCCAGAGTAGGTACGAAT,6.63,7.76,5.62,2.22,1.9,0.792,0.0229,1.53,0.983,3.19
TCTTGTCGATCAACAGGAGGTTAAGAAAGATCGA,0.771,0.105,-0.14,-0.175,-0.727,0.727,-0.0541,0.726,0.067,0.397
TCTTGTAGATCAAAGGTTAAGAGAGCCGAAGCCT,1.9,3.87,0.236,-0.197,0.759,1.87,-0.162,3.06,0.341,1.9
CCGACTGGAGCAAGGTTACCATAACGCACAGCCA,1.3,0.76,-0.802,-0.726,0.608,0.248,-0.0714,0.527,-0.0817,0.876
CGTCCAAGGTCATAGGAGGTCAGTAAAGACAGAT,3.22,4.57,1,1.13,5.13,6.88,4.18,6.22,2.02,5.38
TGAATGCGGTTAAAGATCAGGGAACGTGGCGTCG,-0.715,0.725,0.416,0.69,0.0368,-0.493,-0.492,-0.11,-0.405,0.315
GCGACTGGGCCAAAGCAGGTTACCATAAGGTTGG,2.12,1.67,-1.03,-0.738,-0.482,-0.203,-0.655,0.347,-0.649,-0.0107
TCTAGTTGCTCAAAGGTCACACACTCGAAATGCG,2.7,3.98,1.38,1.19,3.79,5.31,1.24,5.48,2.63,4.94
ATCAAAAGGTCGACGAGGTGAGTATACACCGTTT,0.837,2.54,1.44,1.18,2.16,3.22,0.528,3.88,1.22,4
CCAGAGAGGTGAGAAGGTAACTCAGCCTCGATTA,2.21,1.69,-0.147,-0.518,0.918,0.339,0.0728,1.04,-0.0942,1.57
GATACAGGGTTAGCTAGAGGCCAGAGTATGGAAA,-0.257,0.231,-0.237,-1.22,0.107,0.293,-0.052,0.625,-0.595,1.07
CCTACTGGGGCATTCAGAGGTCATTGATCATATG,4.5,5.15,0.018,0.266,2.6,5.08,2.1,4.67,0.372,3.45
AATACAGGGTCATCGTAGGCCAGAGTGCGCACAG,2.61,4.22,1.07,1.13,1.9,4.97,0.782,4.82,0.464,4.48
CCTACGGGGCCATCAGGTCATTGATATCAACGTT,1.08,2.4,-0.644,-0.657,1.9,2.18,0.639,2.97,0.686,2.86

# — the supplement of paper PMC6555819
